“And” between values parts separate entries of the source, which are not always exact repeats. Identical values can stand only once. Results filed as inconclusive are left out. Where a structure was tested more than once in an assay, its records may differ in their call. The source made the active and inactive calls. Unless noted, calls come from the whole dose curve; as a rule, active = well fitted curve in the direction sought with a large enough effect in the repeat runs; inconclusive = weak or mixed curves; inactive = no such curve, though single readings can be large; an effect the other way counts as inactive or inconclusive.

Assay [1] has as its target Luciferin 4-monooxygenase (Photinus pyralis) (UniProt P08659). Description: qHTS assay to identify small molecule inhibitors of firefly luciferase (AID 1224835). Note: nearly all actives have a fitted effect of over 25% in size. Note: potency is the fitted concentration of half-maximal effect. In a few lines:
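Quantitative HTS format; KM concentrations of both substrates. Purified P. pyralis FLuc activity quantified from luminescence images.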
On the technique in general: qHTS replaces the single test concentration by a dilution series.

Assay [2] in a line: qHTS assay to identify small molecule agonists of the constitutive androstane receptor (CAR) signaling pathway - cell viability counter screen (AID 1224836). Note: nearly all actives have a fitted effect of over 45% in size. In a few lines: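 HepG2-CYP2B6-hCAR, 2500 cells/well, 4 h pre-incubation; cpd 15 conc + PK11195 0.75 uM final; 23 h, 37 C/5% CO2; CellTiter-Fluor, fluorescence.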
Assay [3] in a line: qHTS assay to identify small molecule antagonists of the constitutive androstane receptor (CAR) signaling pathway - cell viability counter screen (AID 1224837). Note: nearly all actives have a fitted effect of over 45% in size. In outline:
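Using CellTiter-Fluor, viability is scored in HepG2 cells stably carrying hCAR and a 2.2kb CYP2B6 reporter after 23 hr compound exposure across 15 concentrations, with CITCO present at 50 nM.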

For assay [4], the target named is Nuclear receptor subfamily 1 group I member 3 (Homo sapiens) (UniProt Q14994). Kind of assay: qHTS assay to identify small molecule antagonists of the constitutive androstane receptor (CAR) signaling pathway (AID 1224838).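 Note: HepG2 cells stably expressing hCAR with CYP2B6 luciferase reporter stimulated by CITCO; nearly all actives have a fitted effect of over 40% in size.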 In outline:
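Reporter luminescence was quantified after 24 h exposure of hCAR/CYP2B6-2.2kb double-stable HepG2 cells to compounds at 15 concentrations in the presence of 50 nM CITCO final.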

Assay [5] has the same target. Description: qHTS assay to identify small molecule agonists of the constitutive androstane receptor (CAR) signaling pathway (AID 1224839).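 For activation: HepG2 cells stably carrying human CAR and a CYP2B6 luciferase reporter.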 Note: nearly all actives have a fitted effect of over 15% in size. Note: potency is the fitted concentration of half-maximal effect. In outline: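 HepG2-CYP2B6-hCAR cells, 2500/well, 4 h pre-incubation; compounds 15 conc.; PK11195 0.75 uM final; 24 h, 37 C/5% CO2; ONE-Glo luciferase read.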
The target in assay [6] is Thyrotropin receptor (Homo sapiens) (UniProt P16473). Description: qHTS assay to identify small molecule agonists of the thyroid stimulating hormone receptor (TSHR) signaling pathway (AID 1224843; calls by dose curve; note: nearly all actives have a fitted effect of over 45% in size). In a few lines: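 TSHR-expressing HEK293 cells (800 per well) were exposed to compounds for 30 min at room temperature. cAMP was then detected by HTRF competition with cAMP-d2 and anti-cAMP cryptate, read after 1 h at room temperature. Fifteen concentrations, triplicate.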

Assay [7] in a line: qHTS assay to identify small molecule agonists of the hypoxia (HIF-1) signaling pathway - cell viability counter screen (AID 1224844; calls by dose curve; note: nearly all actives have a fitted effect of over 50% in size). In outline:
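Multiplexed with the HRE beta-lactamase assay, this viability read used CellTiter-Glo luminescence (30 min, RT) on HRE-bla ME-180 cells treated 17 hrs with compounds in 0.5% dialyzed FBS medium.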

Assay [8] can be described thus: qHTS assay to identify small molecule agonists of H2AX (AID 1224845; active = well fitted activation curve with a large enough effect in the signal ratio in the repeat runs, not every such curve was filed as active; the % refers to the signal ratio). In outline:
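Wild-type CHO-K1 cells plated overnight, then exposed 3 hr at 37C to compounds at 15 concentrations (0.76% DMSO). Lysed, then HTRF anti-pH2AX(S139)-cryptate/anti-H2AX-d2 detection after 24 hr at room temperature; emissions 665 and 620 nm.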

Assay [9] can be described thus: qHTS assay to identify small molecule agonists of the hypoxia (HIF-1) signaling pathway (AID 1224846; active = well fitted activation curve with a large enough effect in the signal ratio in the repeat runs, not every such curve was filed as active; the % refers to the signal ratio). In a few lines:
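Hypoxia-pathway activation was scored as increased beta-lactamase from an HRE-controlled reporter in ME-180 cells; plated at 2,000 cells per well with 0.5% dialyzed FBS, they were exposed 17 hrs to compounds and then given CCF4-AM.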

Assay [10] in a line: qHTS assay to identify small molecule agonists of H2AX - cell viability counter screen (AID 1224847; calls by dose curve; note: top concentration of the series differs between compounds; nearly all actives have a fitted effect of over 30% in size). In a few lines:
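Cells plated first: CHO-K1, 1000 per well in 10% FBS medium, incubated overnight at 37C. Then 15-point compound titration added (final DMSO 0.76%) for 3 hr. Finally CellTiter-Glo added and luminescence read.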

The nature of assay [11]: qHTS RealTime-Glo MT Cell Viability Assay in HepG2 cells - 24 hour (AID 1224867). Note: nearly all actives have a fitted effect of over 50% in size. In outline:
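qHTS, HepG2, 600 cells/well, RealTime-Glo (NanoLuc + prosubstrate) added with cells; 5 h preincubation; DMSO compound addition; 37 C; luminescence at 0/8/16/24/32/40 h.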

Assay [12] in a line: qHTS RealTime-Glo MT Cell Viability Assay in HEK293 cells - 32 hour (AID 1224868). Note: top concentration of the series differs between compounds; nearly all actives have a fitted effect of over 50% in size. In outline:
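Assay medium contained NanoLuc luciferase plus cell-permeant prosubstrate, added with HEK293 cells at 600 cells/well. After 5 h at 37 C/5% CO2 compounds were added; plates stayed at 37 C for 40 h with serial luminescence reads.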

Assay [13] is described as follows: A CellTox Green Cytotoxicity Assay to monitor cytotoxicity in HEK293 cells - 0 hour (AID 1224869). Note: nearly all actives have a fitted effect of over 50% in size. In outline: (§1)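 Seeding of HEK293 cells together with cytotoxicity dye preceded a 5 h incubation at 37 C/5% CO2. Test compounds in DMSO were then added and fluorescence monitored across 40 h.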
Assay [14] in a line: qHTS RealTime-Glo MT Cell Viability Assay in HepG2 cells - 40 hour (AID 1224870). Note: nearly all actives have a fitted effect of over 50% in size. In a few lines: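 HepG2 cells mixed with RealTime-Glo MT reagents (NanoLuc plus cell-permeant prosubstrate) were seeded at 600 cells/well, incubated 5 h at 37 C/5% CO2, then pinned with compounds in DMSO; nonlytic luminescence tracked viability during 40 h treatment.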
A short description of assay [15]: A CellTox Green Cytotoxicity Assay to monitor cytotoxicity in HEK293 cells - 40 hour (AID 1224871). Note: nearly all actives have a fitted effect of over 45% in size. Note: potency is the fitted concentration of half-maximal effect. In outline:
as §1

Assay [16] in a line: qHTS assay to identify small molecule antagonists of the estrogen related receptor signaling pathway with the pleiotropic PPARgamma coactivator (PGC) from Tox21 10K library - cell viability counter screen (AID 1224840; active = well fitted cell-killing curve with a large enough effect in the repeat runs, not every such curve was filed as active; note: nearly all actives have a fitted effect of over 40% in size). In a few lines:
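Here the PGC/ERR cells serve as a cytotoxicity control: they are exposed to compounds for 17.5 hours at 37 C, and live-cell signal is quantified using CellTiter-Fluor fluorescence.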

Assay [17] in a line: qHTS assay to identify small molecule antagonists of the estrogen related receptor signaling pathway with the pleiotropic PPARgamma coactivator (PGC) from Tox21 10K library (AID 1224841; call rule not given here). In a few lines:
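Each well held 2,000 PGC/ERR cells, pre-incubated six hours (37 C, 5% CO2). Test substances in DMSO were added by pin tool and left for 18 h at 37 C before luciferase detection by One-Glo.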

A short description of assay [18]: qHTS assay to identify small molecule agonists of the estrogen related receptor signaling pathway with the pleiotropic PPARgamma coactivator (PGC) from Tox21 10K library (AID 1224842). Note: nearly all actives have a fitted effect of over 15% in size. In outline:
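PGC/ERR reporter cells (NTP line) were seeded 2,000 per well, rested 6 h at 37 C/5% CO2, then pin-dosed with compounds in DMSO for 18 h at 37 C; luciferase read by One-Glo luminescence after 30 min at room temperature.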

Assay [19] can be described thus: qHTS assay to identify small molecule antagonists of the estrogen related receptor (ERR) signaling pathway from Tox21 library (AID 1224848). Note: nearly all actives have a fitted effect of over 50% in size. In outline: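 Cells: ERR line, 2,000/well; 6 h preincubation 37 C/5% CO2. Cpd in DMSO via pin tool; 18 h, 37 C. ONE-Glo, 30 min RT, luminescence.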
A short description of assay [20]: qHTS assay to identify small molecule agonists of the estrogen related receptor (ERR) signaling pathway from Tox21 library (AID 1224849; calls by dose curve; note: nearly all actives have a fitted effect of over 15% in size). The conditions noted are these: ERR reporter cell line, ONE-Glo luciferase, 18 h. In a few lines: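 Six hours post-seeding at 37 C/5% CO2, ERR cells receive DMSO-solubilised compounds; after 18 h at 37 C, ONE-Glo reagent is applied and luminescence recorded.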
% is set by controls: 0 for no effect and ±100 for the full control effect.

Luciferin 4-monooxygenase (Photinus pyralis), sequence (P08659 whole entry, looked up): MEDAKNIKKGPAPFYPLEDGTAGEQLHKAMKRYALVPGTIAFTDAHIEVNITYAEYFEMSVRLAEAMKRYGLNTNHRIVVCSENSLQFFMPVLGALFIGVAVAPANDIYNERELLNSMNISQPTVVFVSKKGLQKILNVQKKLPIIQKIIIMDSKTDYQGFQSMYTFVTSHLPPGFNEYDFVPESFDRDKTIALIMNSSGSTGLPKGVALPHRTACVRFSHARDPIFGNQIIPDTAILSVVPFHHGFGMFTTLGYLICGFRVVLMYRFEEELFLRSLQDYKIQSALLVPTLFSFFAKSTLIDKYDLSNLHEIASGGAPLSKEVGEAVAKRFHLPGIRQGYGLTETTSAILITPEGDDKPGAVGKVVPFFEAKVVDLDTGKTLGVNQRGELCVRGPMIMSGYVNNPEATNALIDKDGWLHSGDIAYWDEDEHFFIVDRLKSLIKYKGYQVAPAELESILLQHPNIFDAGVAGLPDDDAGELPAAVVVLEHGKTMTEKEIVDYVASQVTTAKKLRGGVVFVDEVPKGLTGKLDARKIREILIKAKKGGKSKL
Thyrotropin receptor (Homo sapiens), sequence (P16473 whole entry, looked up): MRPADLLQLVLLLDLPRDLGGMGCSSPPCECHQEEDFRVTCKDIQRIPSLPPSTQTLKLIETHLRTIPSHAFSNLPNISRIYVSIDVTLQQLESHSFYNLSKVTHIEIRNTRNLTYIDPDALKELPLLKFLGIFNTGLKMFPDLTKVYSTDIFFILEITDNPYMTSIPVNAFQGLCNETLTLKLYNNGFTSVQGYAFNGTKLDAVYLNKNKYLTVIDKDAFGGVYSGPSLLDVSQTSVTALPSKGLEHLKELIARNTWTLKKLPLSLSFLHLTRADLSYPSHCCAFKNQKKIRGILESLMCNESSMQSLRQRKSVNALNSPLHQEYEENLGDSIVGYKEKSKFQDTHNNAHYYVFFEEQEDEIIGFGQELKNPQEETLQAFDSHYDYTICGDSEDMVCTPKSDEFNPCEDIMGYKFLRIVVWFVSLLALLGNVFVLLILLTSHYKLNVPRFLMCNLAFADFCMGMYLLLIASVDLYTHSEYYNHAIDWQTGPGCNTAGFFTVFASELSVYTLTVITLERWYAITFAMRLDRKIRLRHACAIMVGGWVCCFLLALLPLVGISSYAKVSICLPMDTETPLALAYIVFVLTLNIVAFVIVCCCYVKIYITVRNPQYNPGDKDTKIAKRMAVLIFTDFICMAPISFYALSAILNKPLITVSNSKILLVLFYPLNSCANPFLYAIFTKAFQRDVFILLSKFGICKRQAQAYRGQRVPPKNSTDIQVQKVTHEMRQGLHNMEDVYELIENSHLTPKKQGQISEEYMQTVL
Nuclear receptor subfamily 1 group I member 3 (Homo sapiens), sequence (Q14994 whole entry, looked up): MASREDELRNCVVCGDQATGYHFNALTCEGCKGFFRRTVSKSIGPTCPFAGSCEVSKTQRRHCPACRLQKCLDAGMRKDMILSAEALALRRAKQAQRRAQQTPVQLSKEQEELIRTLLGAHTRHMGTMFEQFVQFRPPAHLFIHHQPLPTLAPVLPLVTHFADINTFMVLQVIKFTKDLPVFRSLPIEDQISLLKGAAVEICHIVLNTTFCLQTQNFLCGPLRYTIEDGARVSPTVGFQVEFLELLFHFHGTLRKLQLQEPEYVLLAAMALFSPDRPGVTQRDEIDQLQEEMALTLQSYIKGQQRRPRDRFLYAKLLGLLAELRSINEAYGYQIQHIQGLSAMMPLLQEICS

`CCCN1C=CN(C)C1`: the Potency result in assay [1], in assay [2], in assay [3], in assay [4], in assay [5] and in assay [6] was “inactive” each time. Further, the Potency result in [7], in [8], in assay [10], in [11], in assay [12] and in assay [13] was “inactive” each time. The Potency result in [14] and in [15] was “inactive” throughout. Moreover, in [9], the call was inactive.
For the compound `Nc1ccc2c(c1)C(=O)c1ccccc1C2=O`, the Potency in assay [1] is 2.78 µM (active) and 2.52 µM (active); in [5] it was 1.34 µM (active) and 969 nM (active); in assay [15], 30.3 µM (active) and inactive. The Potency result in assay [2], in assay [3], in [4], in assay [16], in [7] and in assay [8] was “inactive” in each case. Besides, the Potency result in [11], in assay [12] and in [13] was “inactive” throughout. In addition, the outcome in assay [9] was inactive.
Consider `CCCOCCO`, for which the Potency entry in [1], in [2], in assay [3], in assay [4], in assay [5] and in [6] was “inactive” each time. The Potency result in [7], in assay [8], in assay [10], in assay [11], in assay [12] and in [13] was “inactive” in each case. For the same compound, the Potency result in assay [15] is “inactive”. Also, the call in assay [9] was inactive.
For `C=CN1CCCC1=O`, the Potency result in [1], in assay [2], in [3], in assay [4], in [5] and in assay [16] was “inactive” each time. The Potency result in assay [7], in [8], in assay [10], in [11], in assay [12] and in assay [13] was “inactive” in each case. Further, the Potency entry in [14] and in assay [15] was “inactive” each time. In addition, the call in [9] was inactive.
For the compound `COc1ccc(C(=O)c2ccccc2O)c(O)c1`, the Potency result in assay [1], in assay [2], in assay [3], in assay [4], in [16] and in assay [17] was “inactive” in each case. Further, the Potency result in assay [18], in assay [6], in assay [7], in assay [8], in [19] and in assay [11] was “inactive” each time. In addition, the Potency result in assay [12], in assay [13] and in [14] was “inactive” in each case. For the same compound, the outcome in [9] was inactive. The values for the activity change, positive = activation in [20] (at 42.5 µM (top of the series)) and in [20] (at 92.4 µM (top of the series)) were -1.96% (inactive) and -27.1% (inactive), respectively. For the same compound, the Potency in [15] was 34.6 µM (active).
On to `[O-]/[N+](=N\O)c1ccccc1`, for which the Potency in [1] was 35.3 µM (active) and 22.4 µM (active). For the same compound, the Potency result in [2], in assay [3], in assay [4], in assay [16], in assay [18] and in [6] was “inactive” in each case. Further, the Potency entry in assay [7], in assay [8], in assay [19], in assay [11], in assay [12] and in [13] was “inactive” each time. Besides, the Potency result in assay [14] and in [15] was “inactive” in each case. Also, the outcome in [9] was inactive. In addition, the activity change, positive = activation in [20] (at 92.4 µM (top of the series)) is 4.43% (inactive) and 12.7% (inactive).
For `Cc1ccc2c(c1)C(=O)OC2=O`, the Potency entry in [1], in assay [2], in [3], in assay [4], in assay [5] and in assay [16] was “inactive” throughout. Moreover, the Potency entry in [7], in [8], in assay [11], in assay [12], in assay [13] and in assay [14] was “inactive” each time. Also, in [15], the Potency result is “inactive”. Further, the call in assay [9] was inactive.

(Values after PubChem BioAssay (Tox21).)
